Columns and labels:
Experiment in all cases: DAPPL (digital affinity profiling via proximity ligation, sequencing); 10 mM Tris-HCl pH 7.5, 50 mM NaCl, 1 mM DTT, 4% glycerol, room temperature, 30 min; GST-TFs on glutathione beads, 16-mer random dsDNA library, 0.1% formaldehyde crosslink after washing; high values mean tight binding
Conditions in all cases: protein: recombinant; tags: N-terminal GST; dsDNA, one strand shown
FEV = target: T1, FEV (Homo sapiens, UniProt Q99581 1-238)
T1 sequence: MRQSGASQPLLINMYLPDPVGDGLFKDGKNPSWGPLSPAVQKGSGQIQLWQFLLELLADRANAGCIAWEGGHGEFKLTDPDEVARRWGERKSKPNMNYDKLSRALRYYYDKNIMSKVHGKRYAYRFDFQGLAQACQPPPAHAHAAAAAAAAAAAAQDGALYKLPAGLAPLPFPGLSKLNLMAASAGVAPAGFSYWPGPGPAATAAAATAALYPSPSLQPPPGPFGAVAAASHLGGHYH
In short: (§1)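 Sequencing on an Illumina NextSeq500 followed washing, crosslinking with 0.1% formaldehyde, proximity ligation (BsaI/T4 ligase, 1 h, 37 °C) and PCR amplification of pools that had been incubated for 30 min at room temperature with 200 nmole of a random double-stranded 16-mer DNA library in Tris/NaCl/DTT/glycerol buffer. Each pool held DNA-barcoded human transcription factors, expressed in yeast as GST fusions and captured on glutathione beads, plus a tag-only sample. Binding signal is a hexamer's read frequency for a factor divided by its frequency in the tag-only sample.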

ETV5 = ETV5 (Homo sapiens, UniProt P41161 1-510)
Sequence of ETV5 (P41161 whole entry): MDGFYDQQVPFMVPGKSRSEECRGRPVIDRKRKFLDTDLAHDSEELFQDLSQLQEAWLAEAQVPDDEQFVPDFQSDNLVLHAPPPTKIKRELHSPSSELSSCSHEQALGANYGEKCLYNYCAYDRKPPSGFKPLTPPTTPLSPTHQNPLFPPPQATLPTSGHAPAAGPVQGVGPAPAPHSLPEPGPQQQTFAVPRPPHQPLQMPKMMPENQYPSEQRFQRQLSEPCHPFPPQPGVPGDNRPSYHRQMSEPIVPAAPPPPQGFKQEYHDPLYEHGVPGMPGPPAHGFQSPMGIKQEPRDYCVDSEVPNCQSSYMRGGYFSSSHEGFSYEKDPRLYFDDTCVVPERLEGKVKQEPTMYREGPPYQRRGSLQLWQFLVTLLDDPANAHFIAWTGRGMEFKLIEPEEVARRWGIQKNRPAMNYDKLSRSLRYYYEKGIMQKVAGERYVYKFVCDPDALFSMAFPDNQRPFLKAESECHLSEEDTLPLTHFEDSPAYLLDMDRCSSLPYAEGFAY
In short: as §1

SPIC = target: T2, SPIC (Homo sapiens, UniProt Q8N5J4 1-248)
T2 sequence: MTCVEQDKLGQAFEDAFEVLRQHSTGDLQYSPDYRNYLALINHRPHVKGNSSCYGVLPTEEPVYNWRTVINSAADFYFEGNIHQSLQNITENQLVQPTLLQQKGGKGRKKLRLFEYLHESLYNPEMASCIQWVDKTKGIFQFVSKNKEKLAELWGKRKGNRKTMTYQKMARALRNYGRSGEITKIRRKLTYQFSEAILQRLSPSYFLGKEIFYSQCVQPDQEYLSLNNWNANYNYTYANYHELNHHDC
In short: as §1

ELF4 = ELF4 (Homo sapiens, UniProt Q99607 1-663)
Sequence of ELF4 (Q99607 whole entry): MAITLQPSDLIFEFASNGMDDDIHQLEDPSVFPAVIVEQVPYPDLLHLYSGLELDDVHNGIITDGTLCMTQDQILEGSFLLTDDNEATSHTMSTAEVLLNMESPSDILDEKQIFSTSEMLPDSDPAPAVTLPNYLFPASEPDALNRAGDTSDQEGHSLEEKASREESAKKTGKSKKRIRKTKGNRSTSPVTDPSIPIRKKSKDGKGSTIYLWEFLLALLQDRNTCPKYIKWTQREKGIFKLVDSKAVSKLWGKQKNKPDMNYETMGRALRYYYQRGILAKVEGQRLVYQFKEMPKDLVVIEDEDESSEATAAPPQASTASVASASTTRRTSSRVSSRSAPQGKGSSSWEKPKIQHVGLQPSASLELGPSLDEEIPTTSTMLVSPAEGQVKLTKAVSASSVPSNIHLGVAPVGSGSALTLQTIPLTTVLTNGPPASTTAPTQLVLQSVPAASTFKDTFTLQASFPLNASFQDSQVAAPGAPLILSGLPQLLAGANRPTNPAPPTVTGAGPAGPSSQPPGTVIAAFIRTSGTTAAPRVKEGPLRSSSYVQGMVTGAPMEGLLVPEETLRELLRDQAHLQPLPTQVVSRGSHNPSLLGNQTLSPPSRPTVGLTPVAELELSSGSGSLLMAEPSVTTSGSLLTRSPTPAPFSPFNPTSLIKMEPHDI
In short: as §1

ELK4 = target: T3, ELK4 (Homo sapiens, UniProt P28324-2 1-405)
T3 sequence: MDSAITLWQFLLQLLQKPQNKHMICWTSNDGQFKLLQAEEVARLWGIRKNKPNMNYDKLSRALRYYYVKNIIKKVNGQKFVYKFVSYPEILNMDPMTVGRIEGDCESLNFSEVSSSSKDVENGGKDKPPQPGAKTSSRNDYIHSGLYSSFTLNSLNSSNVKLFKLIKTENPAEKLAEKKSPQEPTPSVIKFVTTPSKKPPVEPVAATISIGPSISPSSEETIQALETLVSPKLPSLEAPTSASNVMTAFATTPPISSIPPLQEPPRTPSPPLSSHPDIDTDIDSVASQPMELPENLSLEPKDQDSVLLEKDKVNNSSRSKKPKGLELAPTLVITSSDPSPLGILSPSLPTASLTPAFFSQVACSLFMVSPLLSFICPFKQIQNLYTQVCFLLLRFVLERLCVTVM
In short: as §1

ETV2 = target: T4, ETV2 (Homo sapiens, UniProt O00321 1-342)
T4 sequence: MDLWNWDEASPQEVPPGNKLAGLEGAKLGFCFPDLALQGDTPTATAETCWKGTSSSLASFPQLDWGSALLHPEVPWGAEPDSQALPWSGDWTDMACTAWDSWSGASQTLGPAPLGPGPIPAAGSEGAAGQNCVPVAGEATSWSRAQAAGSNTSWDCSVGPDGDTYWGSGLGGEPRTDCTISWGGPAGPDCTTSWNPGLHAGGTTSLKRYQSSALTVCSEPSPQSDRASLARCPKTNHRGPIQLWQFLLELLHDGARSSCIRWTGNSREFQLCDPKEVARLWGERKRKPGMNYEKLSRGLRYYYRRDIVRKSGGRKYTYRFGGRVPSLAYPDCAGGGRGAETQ
In short: as §1

ELF3 = target: T5, ELF3 (Homo sapiens, UniProt P78545 1-371)
T5 sequence: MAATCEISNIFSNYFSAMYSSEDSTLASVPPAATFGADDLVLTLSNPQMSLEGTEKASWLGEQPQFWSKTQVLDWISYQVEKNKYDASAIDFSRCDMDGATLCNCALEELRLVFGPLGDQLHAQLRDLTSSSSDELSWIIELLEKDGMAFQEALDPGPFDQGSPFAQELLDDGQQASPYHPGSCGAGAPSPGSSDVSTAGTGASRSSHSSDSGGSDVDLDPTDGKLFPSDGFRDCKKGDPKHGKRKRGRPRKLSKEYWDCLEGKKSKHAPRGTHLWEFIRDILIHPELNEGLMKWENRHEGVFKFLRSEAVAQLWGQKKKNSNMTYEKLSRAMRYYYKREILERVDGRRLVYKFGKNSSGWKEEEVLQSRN
In short: as §1

CRX = CRX (Homo sapiens, UniProt O43186 1-299)
Sequence of CRX (O43186 whole entry): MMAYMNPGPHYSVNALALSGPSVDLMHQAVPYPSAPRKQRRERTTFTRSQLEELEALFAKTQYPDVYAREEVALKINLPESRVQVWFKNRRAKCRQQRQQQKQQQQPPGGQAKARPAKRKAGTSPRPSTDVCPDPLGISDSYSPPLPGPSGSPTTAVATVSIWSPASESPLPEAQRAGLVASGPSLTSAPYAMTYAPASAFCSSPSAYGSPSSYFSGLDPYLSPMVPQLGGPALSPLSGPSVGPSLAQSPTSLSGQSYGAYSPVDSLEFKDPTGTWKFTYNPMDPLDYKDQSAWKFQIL
In short: as §1

ERF = target: T6, ERF (Homo sapiens, UniProt P50548 1-548)
T6 sequence: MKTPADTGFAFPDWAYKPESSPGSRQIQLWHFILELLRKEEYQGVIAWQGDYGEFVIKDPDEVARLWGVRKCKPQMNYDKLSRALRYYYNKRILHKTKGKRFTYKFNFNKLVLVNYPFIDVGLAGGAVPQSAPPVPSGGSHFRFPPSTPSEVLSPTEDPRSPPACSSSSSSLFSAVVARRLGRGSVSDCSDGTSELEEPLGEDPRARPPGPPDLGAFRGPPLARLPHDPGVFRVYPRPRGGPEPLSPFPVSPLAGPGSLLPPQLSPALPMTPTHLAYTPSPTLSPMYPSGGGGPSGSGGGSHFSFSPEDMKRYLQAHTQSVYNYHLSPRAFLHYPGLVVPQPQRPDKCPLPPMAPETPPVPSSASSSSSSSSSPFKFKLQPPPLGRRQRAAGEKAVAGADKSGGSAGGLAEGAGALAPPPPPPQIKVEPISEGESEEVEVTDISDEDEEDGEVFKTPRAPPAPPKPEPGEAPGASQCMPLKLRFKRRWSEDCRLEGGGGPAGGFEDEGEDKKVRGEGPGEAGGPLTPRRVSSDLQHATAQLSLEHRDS
In short: as §1

ETV3L = target: T7, ETV3L (Homo sapiens, UniProt Q6ZN32 1-361)
T7 sequence: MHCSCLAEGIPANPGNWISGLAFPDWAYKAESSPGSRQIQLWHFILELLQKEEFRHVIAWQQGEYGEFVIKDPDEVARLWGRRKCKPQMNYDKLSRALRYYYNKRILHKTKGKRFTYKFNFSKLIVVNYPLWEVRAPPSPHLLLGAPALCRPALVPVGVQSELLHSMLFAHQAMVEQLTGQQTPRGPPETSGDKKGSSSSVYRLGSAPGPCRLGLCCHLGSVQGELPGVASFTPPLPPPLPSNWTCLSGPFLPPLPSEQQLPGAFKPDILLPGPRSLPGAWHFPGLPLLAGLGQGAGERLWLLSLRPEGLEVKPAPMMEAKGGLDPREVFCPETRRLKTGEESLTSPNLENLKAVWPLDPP
In short: as §1

ETS2 = target: T8, ETS2 (Homo sapiens, UniProt P15036 1-469)
T8 sequence: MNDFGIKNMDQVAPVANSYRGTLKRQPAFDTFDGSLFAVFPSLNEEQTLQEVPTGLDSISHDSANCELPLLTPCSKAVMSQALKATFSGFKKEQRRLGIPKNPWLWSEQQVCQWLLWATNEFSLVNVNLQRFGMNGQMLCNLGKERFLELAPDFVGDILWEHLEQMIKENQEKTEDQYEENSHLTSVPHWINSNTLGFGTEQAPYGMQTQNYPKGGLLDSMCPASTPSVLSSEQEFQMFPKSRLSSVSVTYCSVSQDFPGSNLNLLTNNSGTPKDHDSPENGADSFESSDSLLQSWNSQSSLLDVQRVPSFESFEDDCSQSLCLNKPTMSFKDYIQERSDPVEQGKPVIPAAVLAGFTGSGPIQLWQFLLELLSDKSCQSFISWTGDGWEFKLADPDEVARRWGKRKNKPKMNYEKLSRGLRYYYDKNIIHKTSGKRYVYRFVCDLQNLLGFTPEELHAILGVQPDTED
In short: as §1

SPDEF = target: T9, SPDEF (Homo sapiens, UniProt O95238 1-335)
T9 sequence: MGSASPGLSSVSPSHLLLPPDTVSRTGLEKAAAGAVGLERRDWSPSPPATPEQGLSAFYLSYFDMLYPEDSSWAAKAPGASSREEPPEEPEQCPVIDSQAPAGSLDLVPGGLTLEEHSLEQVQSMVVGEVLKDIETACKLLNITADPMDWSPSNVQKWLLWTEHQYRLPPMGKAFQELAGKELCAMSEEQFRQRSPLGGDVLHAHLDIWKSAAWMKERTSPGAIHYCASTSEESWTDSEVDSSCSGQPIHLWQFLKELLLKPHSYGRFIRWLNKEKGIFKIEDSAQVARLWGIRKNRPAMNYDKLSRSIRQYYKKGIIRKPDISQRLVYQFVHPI
In short: as §1

ETV7 = target: T10, ETV7 (Homo sapiens, UniProt Q9Y603 1-341)
T10 sequence: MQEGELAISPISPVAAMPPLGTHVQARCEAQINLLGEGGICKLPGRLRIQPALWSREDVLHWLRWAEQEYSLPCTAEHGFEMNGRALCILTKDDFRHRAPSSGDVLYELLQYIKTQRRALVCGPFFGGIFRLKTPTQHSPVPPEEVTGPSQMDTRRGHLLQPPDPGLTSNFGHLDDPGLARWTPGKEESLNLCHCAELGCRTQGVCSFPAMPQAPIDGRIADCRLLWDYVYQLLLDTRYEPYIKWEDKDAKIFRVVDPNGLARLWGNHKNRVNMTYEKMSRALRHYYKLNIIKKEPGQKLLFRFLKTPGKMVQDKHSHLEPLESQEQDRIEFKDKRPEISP
In short: as §1

ELF5 = target: T11, ELF5 (Homo sapiens, UniProt Q9UKW6-2 1-255)
T11 sequence: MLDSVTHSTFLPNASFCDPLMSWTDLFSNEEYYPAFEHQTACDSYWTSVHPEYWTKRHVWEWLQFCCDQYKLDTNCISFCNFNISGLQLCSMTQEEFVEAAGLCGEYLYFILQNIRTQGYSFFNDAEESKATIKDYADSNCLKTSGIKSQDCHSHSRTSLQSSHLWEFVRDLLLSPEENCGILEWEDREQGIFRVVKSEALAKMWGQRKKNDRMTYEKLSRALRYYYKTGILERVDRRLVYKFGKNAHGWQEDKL
In short: as §1

ETV3 = target: T12, ETV3 (Homo sapiens, UniProt P41162-2 1-143)
T12 sequence: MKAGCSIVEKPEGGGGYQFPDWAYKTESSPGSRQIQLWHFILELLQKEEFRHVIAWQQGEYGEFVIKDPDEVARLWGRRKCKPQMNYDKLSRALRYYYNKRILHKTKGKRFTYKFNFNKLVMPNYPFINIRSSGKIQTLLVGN
In short: as §1

ETV6 = ETV6 (Homo sapiens, UniProt P41212 1-452)
Sequence of ETV6 (P41212 whole entry): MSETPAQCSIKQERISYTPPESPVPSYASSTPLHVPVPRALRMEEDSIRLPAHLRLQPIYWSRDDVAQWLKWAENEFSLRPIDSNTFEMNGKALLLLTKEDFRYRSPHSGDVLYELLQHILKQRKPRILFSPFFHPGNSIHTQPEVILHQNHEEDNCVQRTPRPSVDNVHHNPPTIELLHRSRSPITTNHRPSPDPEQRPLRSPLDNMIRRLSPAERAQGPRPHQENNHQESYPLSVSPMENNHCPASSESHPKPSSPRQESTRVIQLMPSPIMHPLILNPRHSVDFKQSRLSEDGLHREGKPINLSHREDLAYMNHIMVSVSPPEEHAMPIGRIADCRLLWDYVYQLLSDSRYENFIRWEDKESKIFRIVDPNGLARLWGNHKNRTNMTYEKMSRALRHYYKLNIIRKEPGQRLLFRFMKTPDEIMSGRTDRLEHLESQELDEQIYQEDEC
In short: as §1

ETV1 = ETV1 (Homo sapiens, UniProt P50549 1-477)
Sequence of ETV1 (P50549 whole entry): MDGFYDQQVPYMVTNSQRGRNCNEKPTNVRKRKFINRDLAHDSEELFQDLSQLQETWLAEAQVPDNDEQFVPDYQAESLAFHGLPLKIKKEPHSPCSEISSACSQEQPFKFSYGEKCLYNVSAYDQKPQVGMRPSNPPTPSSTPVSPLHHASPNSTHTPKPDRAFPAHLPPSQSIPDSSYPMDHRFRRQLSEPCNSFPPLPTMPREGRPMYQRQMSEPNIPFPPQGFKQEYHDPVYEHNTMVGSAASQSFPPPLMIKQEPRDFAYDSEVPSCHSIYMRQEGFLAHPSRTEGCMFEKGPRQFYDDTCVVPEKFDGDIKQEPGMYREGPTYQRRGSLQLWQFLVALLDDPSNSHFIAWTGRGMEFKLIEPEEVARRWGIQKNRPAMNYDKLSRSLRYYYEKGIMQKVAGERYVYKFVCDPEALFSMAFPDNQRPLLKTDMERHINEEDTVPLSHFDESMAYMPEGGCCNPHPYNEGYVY
In short: as §1

| Sequence | binding signal (FEV) | binding signal (ETV5) | binding signal (SPIC) | binding signal (ELF4) | binding signal (ELK4) | binding signal (ETV2) | binding signal (ELF3) | binding signal (CRX) | binding signal (ERF) | binding signal (ETV3L) | binding signal (ETS2) | binding signal (SPDEF) | binding signal (ETV7) | binding signal (ELF5) | binding signal (ETV3) | binding signal (ETV6) | binding signal (ETV1) |
| --- | --- | --- | --- | --- | --- | --- | --- | --- | --- | --- | --- | --- | --- | --- | --- | --- | --- |
| CGTTAT | 1.03 fold enrichment (6-mer frequency, TF over GST control) | 1.15 fold enrichment (6-mer frequency, TF over GST control) | 1.23 fold enrichment (6-mer frequency, TF over GST control) | 1.16 fold enrichment (6-mer frequency, TF over GST control) | 1.15 fold enrichment (6-mer frequency, TF over GST control) | 1.21 fold enrichment (6-mer frequency, TF over GST control) | 1.04 fold enrichment (6-mer frequency, TF over GST control) | 1.05 fold enrichment (6-mer frequency, TF over GST control) | 1.17 fold enrichment (6-mer frequency, TF over GST control) | 1.2 fold enrichment (6-mer frequency, TF over GST control) | 1.15 fold enrichment (6-mer frequency, TF over GST control) | 1.08 fold enrichment (6-mer frequency, TF over GST control) | 1.21 fold enrichment (6-mer frequency, TF over GST control) | 1.05 fold enrichment (6-mer frequency, TF over GST control) | 1.18 fold enrichment (6-mer frequency, TF over GST control) | 1.09 fold enrichment (6-mer frequency, TF over GST control) |  |
| ACCCAC | 1.22 fold enrichment (6-mer frequency, TF over GST control) | 1.15 fold enrichment (6-mer frequency, TF over GST control) | 1.23 fold enrichment (6-mer frequency, TF over GST control) | 1.23 fold enrichment (6-mer frequency, TF over GST control) | 1.21 fold enrichment (6-mer frequency, TF over GST control) | 1.19 fold enrichment (6-mer frequency, TF over GST control) | 1.33 fold enrichment (6-mer frequency, TF over GST control) |  | 1.2 fold enrichment (6-mer frequency, TF over GST control) | 1.02 fold enrichment (6-mer frequency, TF over GST control) | 1.15 fold enrichment (6-mer frequency, TF over GST control) | 1.21 fold enrichment (6-mer frequency, TF over GST control) | 1.18 fold enrichment (6-mer frequency, TF over GST control) | 1.19 fold enrichment (6-mer frequency, TF over GST control) | 1.13 fold enrichment (6-mer frequency, TF over GST control) | 1.2 fold enrichment (6-mer frequency, TF over GST control) | 1.17 fold enrichment (6-mer frequency, TF over GST control) |
| TCCGGG | 1.36 fold enrichment (6-mer frequency, TF over GST control) | 1.69 fold enrichment (6-mer frequency, TF over GST control) | 1.63 fold enrichment (6-mer frequency, TF over GST control) | 1.41 fold enrichment (6-mer frequency, TF over GST control) | 1.37 fold enrichment (6-mer frequency, TF over GST control) | 1.5 fold enrichment (6-mer frequency, TF over GST control) | 1.41 fold enrichment (6-mer frequency, TF over GST control) |  | 1.38 fold enrichment (6-mer frequency, TF over GST control) | 1.4 fold enrichment (6-mer frequency, TF over GST control) | 1.67 fold enrichment (6-mer frequency, TF over GST control) | 2.46 fold enrichment (6-mer frequency, TF over GST control) | 1.44 fold enrichment (6-mer frequency, TF over GST control) | 2.39 fold enrichment (6-mer frequency, TF over GST control) | 1.71 fold enrichment (6-mer frequency, TF over GST control) | 1.77 fold enrichment (6-mer frequency, TF over GST control) | 1.59 fold enrichment (6-mer frequency, TF over GST control) |

From PMC7862700, “An all-to-all approach to the identification of sequence-specific readers for epigenetic DNA modifications on cytosine”
